Source: PubChem BioAssay (NCATS)
Records with an inconclusive call do not appear. A number with no mark means an inactive call. Active and inactive are the calls of the source. Calls follow the shape of the dose curve; as a rule, active = well fitted inhibition curve with a large enough effect; inconclusive = small, poorly fitted or top-dose-only effect; inactive = no such curve, though single readings can be large or run the other way.

target: Retinal dehydrogenase 2 (Homo sapiens) (UniProt O94788); assay: qHTS for Inhibitors of the Aldehyde Dehydrogenase Family (ALDH1A2) Confirmation screens (AID 2061314); conditions: ALDH1A2 enzyme inhibition qHTS confirmation; series mostly up to 45.9 µM; activity, negative = inhibition: at the top concentration; also: nearly all actives have a fitted effect of over 65% in size; also: potency is read from the fitted curve at half-maximal effect; as to activity, negative = inhibition: % is scaled to controls: 0 for no effect and ±100 for the full control effect

SMILES	Potency	activity, negative = inhibition	outcome
O=[N+]([O-])/C=C/c1ccc2c(c1)OCO2	35.5 µM (active)	–	–
CC1=C(C)C(=O)C(CC[C@](C)(O)CCC[C@H](C)CCC[C@H](C)CCCC(C)C)=C(C)C1=O	4.49 µM (active)	–	–
CCCn1c(C)c(C(=O)c2ccc3ccccc3c2)c2ccccc21	–	-13.6%	–
O=S(=O)(Nc1ccc(-c2ccccc2)cc1)c1ccc(NCc2cccc(Cl)c2O)cc1	25.2 µM (active)	–	–
C[C@H]1O[C@@H](O[C@H]2CC[C@]3(CO)C4CC[C@]5(C)[C@@H](C6=CC(=O)OC6)CC[C@]5(O)[C@@H]4CC[C@H]3C2)[C@H](O)[C@H](O)[C@@H]1O[C@@H]1O[C@H](CO)[C@@H](O)[C@H](O)[C@H]1O (stereo not given in full)	–	–	inactive [at 16.7 µM]

target: Retinaldehyde dehydrogenase 3 (Homo sapiens) (UniProt P47895); assay: qHTS for Inhibitors of the Aldehyde Dehydrogenase Family (ALDH1A3) Primary screen (AID 2061315); conditions: ALDH inhibition qHTS; series mostly up to 56 µM; activity change, negative = inhibition: at the top concentration;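 also: plate controls were DMSO vehicle for no effect and reference inhibitor for full effect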

SMILES	activity change, negative = inhibition	Potency
Cc1cc(C)c(OP(=O)(OCc2c(-c3ccccc3)no[n+]2[O-])Oc2c(C)cc(C)cc2C)c(C)c1	-5.09%	–
Cc1ccc2nc(NC3=NC(c4[nH]ncc4Cl)C4=C(CCCC4=O)N3)oc2c1 (stereo not given)	-20.2%	–
NC(=O)c1ncn2c1CN=C(c1ccccc1Br)c1cc(F)ccc1-2	-2.48%	–
O=C1CN=C(c2ccccc2Cl)c2cc(Br)ccc2N1	-2.12%	–
C/C(=C\c1csc(C)n1)[C@@H]1C[C@@H]2O[C@@H]2CCC[C@H](C)[C@H](O)[C@@H](C)C(=O)C(C)(C)[C@@H](O)CC(=O)O1	-8.53%	–
CCOc1ccc(CCNC(=O)c2cc3ccccc3n2Cc2ccccn2)cc1OCC	-16.7%	–
Cc1ccccc1[C@@H](C(=O)NC1CCCCC1)N(C(=O)Cn1ccnc1C)c1cccc(F)c1	2.65%	–
COc1ccc(C(C)(C)C)cc1CN[C@H]1C2CCN(CC2)[C@H]1C(c1ccccc1)c1ccccc1	12.2%	–
CC(=O)OC1CC(O)C2(C)C(CC(OC(C)=O)C3(C)C2CCC2(C)C(c4ccoc4)C(=O)C4OC423)C1(C)C (stereo not given)	4.14% [at 28 µM]	–
CCOc1ccc(CCNC(=O)c2cc3ccncc3n2Cc2cccc(C)c2)cc1OCC	-0.0962%	–
COC(=O)C1(C)CCC(O)C2(C)c3c(O)cc(C(C)C)cc3C(O)C(OC(C)=O)C12 (stereo not given)	12% [at 28 µM]	–
COC1(C[S@@](=O)c2ccccc2)CCN(CCc2c[nH]c3ccc(F)cc23)CC1	-0.778%	–
Cn1cc(P(=S)(c2ccccc2)c2ccccc2)c2ccccc21	4.07%	–
O=S(=O)(Nc1ccc(-c2ccccc2)cc1)c1ccc(NCc2cccc(Cl)c2O)cc1	-0.0324%	–
Cc1c(P(=S)(c2ccccc2)c2ccccc2)[n+]2ccccc2n1C	–	inactive
COc1ccccc1CN[C@H]1C2CCN(CC2)[C@H]1C(c1ccccc1)c1ccccc1	-1.35%	–
CC1=C2C[C@H]3[C@@H](CC=C4C[C@@H](O)CC[C@@]43C)[C@@H]2CC[C@]12O[C@@H]1C[C@H](C)CN[C@H]1[C@H]2C	-10.1%	–
CCOc1ccc(CCNC(=O)c2cc3ccncc3n2Cc2cccc(C)n2)cc1OCC	-0.449%	–
Cc1nn2c(=O)cc(N3CCNCC3)nc2s1	1.86%	–
C[C@H]1O[C@@H](O[C@H]2CC[C@]3(CO)C4CC[C@]5(C)[C@@H](C6=CC(=O)OC6)CC[C@]5(O)[C@@H]4CC[C@H]3C2)[C@H](O)[C@H](O)[C@@H]1O[C@@H]1O[C@H](CO)[C@@H](O)[C@H](O)[C@H]1O (stereo not given in full)	20.8% [at 16.9 µM]	–
CC(=O)Nc1ncc(S(=O)(=O)N2CCOCC2)s1	-1.96%	–
N#Cc1nc(-c2cccc3ccccc23)oc1NCc1ccccc1	7.27%	–
C[C@@H](CN1CCC2(CC1)C(=O)NCN2c1cccc(F)c1)NC(=O)c1ccc(Br)cc1	-4.52%	–
CCCCCCn1c(=O)c(C(=O)Nc2ccc(C(=O)OCCC)cc2)c(O)c2ccccc21	11.2% [at 11.2 µM]	–
Cc1nnc2n1-c1sc(CCc3ccc(CC(C)C)cc3)cc1C(c1ccccc1Cl)=NC2C (stereo not given)	37.5%	–
